{"source": "PubChem BioAssay (Tox21)", "note": "Values joined by “and” are separate entries in the source; they are usually repeats but may differ in a detail not shown here. Identical values can stand only once. Active and inactive are the calls of the source. Calls follow the shape of the dose curve; as a rule, active = well fitted activation curve with a large enough effect in the repeat runs; inconclusive = weak or mixed curves; inactive = flat fitted curve, though single readings scatter. % is scaled to controls: 0 for no effect and ±100 for the full control effect; potency is read from the fitted curve at half-maximal effect."}
{"test": "A CellTox Green Cytotoxicity Assay to monitor cytotoxicity in HepG2 cells - 0 hour (AID 1224882); also: nearly all actives have a fitted effect of over 35% in size", "conditions": "CellTox Green fluorescence; series mostly up to 76.8 µM; cytotoxicity: at the top concentration", "procedure,_shortened": "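First, HepG2 cells (600/well) mixed with reagent were plated; second, after 5 h at 37 C they received compounds via pintool; third, fluorescence was measured at 0 h through 40 h at 8 h intervals.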"}
{"smiles": "O=C1OC(=O)c2ccc3c4c(ccc1c24)C(=O)OC3=O", "cytotoxicity": "-0.197% (inactive)"}
{"smiles": "CCN(CC)CCSC(=O)C(c1ccccc1)c1ccccc1", "cytotoxicity": "-0.477% [at 35.3 µM] (inactive)"}
{"smiles": "C=C1C(C)(C)[C@@]2(Cl)C(Cl)[C@]1(Cl)C(Cl)(Cl)C2(Cl)Cl", "note": "(stereo partly specified)", "cytotoxicity": "-4.75% (inactive)"}
{"smiles": "c1ccc(Sc2ccccc2)cc1", "cytotoxicity": "1.3% (inactive)"}
{"smiles": "CCCCCCCC(=O)OCC", "cytotoxicity": "11.3% (inactive)"}
{"smiles": "CCN=c1cc2oc3cc(NCC)c(C)cc3c(-c3ccccc3C(=O)OCC)c-2cc1C", "Potency": "6.89 µM (active) and 6.17 µM (active)"}
{"smiles": "COc1cccc(CCc2ccccc2OCC(CN(C)C)OC(=O)CCC(=O)O)c1", "note": "(stereo unspecified)", "cytotoxicity": "0.331% [at 35.3 µM] (inactive)"}
{"smiles": "Cc1oc(-c2ccccc2)nc1CCOc1ccc(C[C@H](Nc2ccccc2C(=O)c2ccccc2)C(=O)O)cc1", "cytotoxicity": "11% (inactive)"}
{"smiles": "CC(C)(C)C1=CC(=O)C=C(C(C)(C)C)C1=O", "cytotoxicity": "6.36% (inactive)"}
{"smiles": "Cc1cc(Nc2ccc(O)cc2)ccc1N", "cytotoxicity": "-8.78% (inactive)"}
{"smiles": "CCC1CCCCC1", "cytotoxicity": "-0.901% (inactive)"}
{"smiles": "CCCCCCCCCCCCCc1ccccc1", "cytotoxicity": "-14.1% [at 35.3 µM] (inactive)"}
{"smiles": "CC(=O)C=O", "cytotoxicity": "7.84% (inactive)"}
{"smiles": "CCCCCCCCCCCCCCCC", "cytotoxicity": "0.351% (inactive)"}
{"smiles": "O=c1cccc[nH]1", "cytotoxicity": "-1.43% (inactive)"}
{"smiles": "Cc1ccc(CCn2c3c(c4cc(Cl)ccc42)CN(C)CC3)cn1", "cytotoxicity": "1.17% [at 35.3 µM] (inactive)"}
{"smiles": "COc1ccc(-n2nc(CCC(=O)N(C)O)cc2-c2ccc(Cl)cc2)cc1", "cytotoxicity": "-5.83% [at 35.3 µM] (inactive)"}
{"smiles": "C1CC(COCC2CO2)CCC1COCC1CO1", "note": "(stereo unspecified)", "cytotoxicity": "3.56% (inactive)"}
{"smiles": "CCO[Si](C)(C)OCC", "cytotoxicity": "1.43% (inactive)"}
{"smiles": "COc1ccccc1C=O", "cytotoxicity": "14.7% (inactive)"}
{"smiles": "CC(C)c1ccccc1N", "cytotoxicity": "3.26% (inactive)"}
{"smiles": "O=S(=O)(O)CCCN1CCOCC1", "cytotoxicity": "-4.78% (inactive)"}
{"smiles": "CCCCCCCCC(C)=O", "cytotoxicity": "-4.09% (inactive)"}
{"smiles": "CC=O", "cytotoxicity": "7.46% (inactive)"}
{"smiles": "C[Si](C)(C)Cl", "cytotoxicity": "-5.56% (inactive)"}
{"smiles": "CCN(CC)c1ccc(N)cc1", "cytotoxicity": "-4.81% (inactive)"}
{"smiles": "O=C[C@H](O)[C@H](O)[C@H](O)CO", "cytotoxicity": "5.8% (inactive)"}
{"smiles": "c1cc(OCC2CO2)cc(OCC2CO2)c1", "note": "(stereo unspecified)", "cytotoxicity": "-0.255% (inactive)"}
{"smiles": "Oc1ccc(-c2ccc(O)cc2)cc1", "cytotoxicity": "0.0481% (inactive)"}
{"smiles": "CCc1cccc(C)c1", "cytotoxicity": "-7.5% (inactive)"}
{"smiles": "CCC(C)c1cc([N+](=O)[O-])cc([N+](=O)[O-])c1OC(=O)OC(C)C", "note": "(stereo unspecified)", "cytotoxicity": "-0.0511% (inactive)"}
{"smiles": "O=C1OC(OC(=O)c2cccnc2Nc2cccc(C(F)(F)F)c2)c2ccccc21", "note": "(stereo unspecified)", "cytotoxicity": "-6.38% [at 35.3 µM] (inactive)"}
{"smiles": "CCCC(CC)CCCCCCCN", "note": "(stereo unspecified)", "cytotoxicity": "-9.25% (inactive)"}
{"smiles": "Cc1cn[nH]c1", "cytotoxicity": "3.26% [at 35.3 µM] (inactive)"}
{"smiles": "C=C(C)C(=O)OCCC[Si](Cl)(Cl)Cl", "cytotoxicity": "-6.13% (inactive)"}
{"smiles": "CC(=O)Oc1ccc(C2(c3ccc(OC(C)=O)cc3)Oc3ccccc3NC2=O)cc1", "cytotoxicity": "0.0218% [at 35.3 µM] (inactive)"}
